NS1 function inh: qHTS Assay for Inhibitors of Influenza NS1 Protein Function; AID 2326, 2010; Potency, µM (doses to about 46.1 µM); hit rate 0.4% among 270,000; calls by dose curve; also: actives are rising curves; nearly all actives have a fitted effect of over 50% in size
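Compounds were scored for reversing the slow growth caused by influenza A NS1 in S. cerevisiae, measured by optical density at 600 nm. Assay medium contained 2% galactose at pH 6.0; NS1-free yeast of the same strain were the positive control.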
CHX counter: Cycloheximide Counterscreen for Small Molecule Inhibitors of Shiga Toxin; cell reporter, cycloheximide protein synthesis inhibition counterscreen; max response, %; hit rate 12% among 300,000; in the data active = max response mostly above about 13%, no sharp cut-off; inactive = mostly below about 14%; also: read at 38.3 µM for the half of the compounds with a filed dose
Pf growth 48h: Primary qHTS for delayed death inhibitors of the malarial parasite plastid, 48 hour incubation; P. falciparum luciferase growth in erythrocytes, 48 h; Potency, µM (highest dose often 28.7 µM), usual class: inhibitors; hit rate 5.9% among 310,000; AID 504832, 2011
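Compounds are pin-transferred into medium, infected erythrocytes (2% hematocrit, 0.1% parasitemia final) are added, and plates sit one parasite generation at 37 C in 5% CO2. Detection reagent is then added and luminescence measured.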
Shiga toxin inh: A qHTS for Small Molecule Inhibitors of Shiga Toxin; inhibition, % at 38.7 µM; Vero cells, Shiga toxin protein synthesis inhibition reporter; hit rate 9.2% among 290,000; in the data active = inhibition mostly above about 28%, no sharp cut-off; inactive = mostly below about 43%
Pf growth 96h: Primary qHTS for delayed death inhibitors of the malarial parasite plastid, 96 hour incubation; P. falciparum luciferase reporter growth, 96 h; Potency, µM (titrated, usually from 28.7 µM), hits mostly inhibitors; hit rate 6.9% among 320,000; AID 504834, 2011
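Cell-based qHTS: luciferase-tagged P. falciparum in erythrocytes (2% hematocrit, 0.05% parasitemia final) incubated with compounds for 96 hours, 37 C, 5% CO2; luciferase detection reagent then added and luminescence measured.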
Hits are given with their value; n = inactive; u = inconclusive; x = no result given; [ ] = another dose, or the depositor's remark. Compounds with a hit are over-represented: about 21% of the library has one in this group of screens. Unless noted, calls follow the shape of the dose curve; as a rule, active = well fitted inhibition curve with a large enough effect; inconclusive = small, poorly fitted or top-dose-only effect, or another doubt; inactive = no such curve, though single readings can be large or run the other way.

SMILES	NS1 function inh	CHX counter	Pf growth 48h	Shiga toxin inh	Pf growth 96h
CCc1ccc2[nH]c(C(=O)N(C)c3ccc(F)cc3F)cc2c1	n	n	n	n	n
N#CCCN(CCC#N)C(=S)NC1CC2C=CC1C2 (centres undefined)	n	n	u	n	n
COC(=O)c1cc(NC(=O)c2cc(-c3ccc(OC)cc3)oc2C(F)(F)F)ccc1N1CCOCC1	n	n	8.3µM	n	9.3µM
O=C(O)/C=C/c1coc2ccccc2c1=O	n	33.4	n	n	n
O=C(N/N=C/c1cc(Br)c(O)c(Br)c1)c1cc2c(ccc3ccccc32)o1	n	n	n	n	13.1µM
O=C(CSc1nccc(=O)[nH]1)c1ccccc1Br	n	n	x	n	u
O=C(Cc1c(F)cccc1Cl)N/N=C/c1cccs1	n	n	n	n	u
O=C(CN1CCSC1=NCc1ccccc1)c1ccc(Cl)c(Cl)c1	n	n	u	n	9.3µM
COC(=O)c1ccc(NC(=O)Nc2ccc3c(c2)nc(C)n3C)cc1	n	15	u	68	n
CC(=O)c1cccc(NC(=O)C(C)OC(=O)c2ccc(-n3cnnn3)cc2)c1 (centres undefined)	x	x	10µM	x	12µM
CS(=O)(=O)N1CCC(Oc2cccc(C(=O)NCCCOc3cccnc3)c2)CC1	n	n	n	n	n
Cc1ccc2cc(C#N)c(NCc3ccco3)nc2c1	n	n	n	n	n
Cc1nnc(SCC(=O)NC(C)(C)C)n1C1CCCCC1	n	n	n	n	n
COc1ccc2nc(SCC(=O)Nc3ccc(S(=O)(=O)N4CCCC4)cc3)c(C#N)cc2c1	n	n	3.3µM	n	u
CC1CCC(NC(=O)C2CCN(c3c4c(nc5ncnn35)CCC4)CC2)CC1 (centres undefined)	n	19.9	u	48.8	n
COCCN(C(=O)CSc1nnc(-c2ccc(C)cc2)n1N)c1c(N)n(Cc2ccccc2)c(=O)[nH]c1=O	n	n	n	n	n
CCC(C)c1ccc(NC(=S)NC(C)C2CCCO2)cc1 (centres undefined)	n	10	n	38	u
CCOc1ccc(-c2cc(C(=O)Nc3ccc4c(c3)OCCO4)c3ccccc3n2)cc1	n	23	n	52	n
CC(C)N1CCc2c(sc(NC(=O)CN3C(=O)c4ccccc4C3=O)c2C(N)=O)C1	n	n	n[1.15 µM]	n	n[1.15 µM]
COc1cccc(/C=C2\CCC(C3CCCC3)C2=O)c1OC (centres undefined)	n	38	n	97	n
COc1ccccc1N(CC(O)COc1ccccc1C)S(=O)(=O)c1ccccc1 (centres undefined)	n	n	u	n	10µM
Cc1cc(NC(=O)Cc2cccs2)no1	u	n	n	n	u
COc1cccc(-n2nnnc2SCC(=O)Nc2ccccc2OC)c1	n	n	n	n	9.28µM
CN(c1ccccc1)S(=O)(=O)c1ccc(C(=O)Nc2ccncc2)cc1	x	x	u	x	n
CCCn1c(O)c2ccc(C(=O)N=NC(=O)c3cccnc3)cc2c1O	n	n	n	n	n
SMILES	NS1 function inh	CHX counter	Pf growth 48h	Shiga toxin inh	Pf growth 96h
Cc1nc(-c2ccc(F)cc2)c(CC(=O)N(C)CC(=O)Nc2ccccc2Cl)s1	x	x	n	x	13µM
O=C(Oc1ccc(OC(=O)c2ccco2)c(S(=O)(=O)c2ccc(Cl)cc2)c1)c1ccco1	n	n	n	n	10.4µM
O=C(c1ccc(-c2nnc(Nc3ccccc3)c3ccccc23)cc1)N1C[C@H]2C[C@H](C1)c1cccc(=O)n1C2	n	n	13.1µM	n	3.7µM
Cc1cc(Cl)ccc1OCC(=O)Nn1c(C)ccc1C	n	n	u	n	n
O=C(/C=C/c1ccccc1)c1ccccc1	n	45.1	n	124.8	u
CCCCCCN1C2=NCCN2c2ccccc21	n	n	14.7µM	n	x
CCOC(=O)c1c(C)n(-c2ccc(F)cc2)c2ccc(O)cc12	n	n	2.62µM	n	n
CCOC(=O)c1c(/N=C/c2cc(OC)cc([N+](=O)[O-])c2O)sc(C)c1C	n	n	n	n	n
c1ccc(Cc2nn3c(COc4ccccc4)nnc3s2)cc1	n	13	n	60	x
O=C(O)c1ccccc1SC1CC(=O)N(c2ccccc2)C1=O (centres undefined)	n	n	n	n	2.1µM
Cc1c(NC(=O)C(C)Sc2nc3ccccc3c(=O)n2CCO)c(=O)n(-c2ccccc2)n1C (centres undefined)	n	n	n	n	n
COc1ccc(O)c(/C=N/N2CCOCC2)c1	n	41	n	99	n
CN(Cc1ccccc1)CC(O)COc1ccc(CNCCOc2cccnc2)cc1 (centres undefined)	n	n	13µM	n	u
CCN(CC)CCCN(Cc1cc2cc(OC)ccc2[nH]c1=O)C(=O)Nc1ccc(F)cc1	n	n	x	n	n[5.75 µM]
COC1=CC(=O)C[C@@H](C)[C@]12Oc1c(Cl)c(OC)cc(OC)c1C2=O	n	n	n	n	n
O=C1N[C@@H]2[C@H](CCCCC(=O)Oc3ccc([N+](=O)[O-])cc3)SC[C@H]2N1	x	n	x	n	x
O=C(CCN1C(=O)/C(=C/c2ccccc2Cl)SC1=S)N1CCCC1	n	n	u	n	u
CCCc1cc(C(=O)Nc2sc(C)c(C)c2C(=O)OCC)no1	n	n	n	n	u
O=C(NC(=S)Nc1ccccc1O)c1ccccc1Cl	n	44	n	77	n[1.15 µM]
Cc1ccc2[nH]c(=O)c(CN(Cc3cccs3)Cc3nnnn3Cc3ccccc3)cc2c1	u	n	12µM	n	n
CC(=O)c1cccc(NC(=O)Nc2ccc3c(c2)CCC3)c1	n	35	n	41	n
COc1ccc(CCNC(=O)CN(c2ccc(OC)c(OC)c2)S(=O)(=O)c2ccc(C)cc2)cc1	n	n	u	n	n
Cc1ccc(SCC(=O)Nc2cccc(S(=O)(=O)N3CCOCC3)c2)cc1C	x	x	17µM	x	u
COc1cc(C)ccc1OCc1cc(C(=O)N2CCN(C3CCCCC3)CC2)no1	n	48	n	58	n
CCOC(=O)c1c(NC(=O)Cn2nnc(-c3ccc(Cl)cc3)n2)sc(CC)c1C	n	n	n	n	x
CCC(C(=O)NC(CC(=O)O)c1ccc(Cl)cc1)c1ccccc1 (centres undefined)	n	n	n	n	n
CSc1ccc(CN(C)Cc2cc(=O)oc3c(C)c(C)ccc23)cc1	n	n	u	n	n
CN(C)S(=O)(=O)c1ccc(NC(=O)C2CCCN(C(=O)c3ccc(Cl)cc3)C2)cc1 (centres undefined)	n	n	n	n	u
CCN(CC)S(=O)(=O)c1ccc(C(=O)NCc2ccc3c(c2)cc(C)n3C)cc1	u	n	u	n	u
C/C(Cn1nnc([N+](=O)[O-])n1)=N\NC(=O)c1ccncc1	x	n	n	n	u

High-throughput results (PubChem BioAssay)
